E-sel TNF inh = E-selectin induction blockers in HUVEC – imaging, immunofluorescence, high content, primary screen; HUVEC TNFa-induced E-selectin immunofluorescence; inhibition, % at 2 µM; hit rate 0.71% among 120,000; AID 1246, 2008;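 active = inhibition above the batch mean plus 3 SD, and confirmed as a hit on visual image review, cut at about 43% in these data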;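 note: 0% = TNF-stimulated DMSO wells and 100% = unstimulated control wells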
CYP2C9 activ = human CYP2C9 activators, primary screen, biochemical, luminescence; Cytochrome P450 2C9 (Homo sapiens), P11712; recombinant CYP2C9, luciferin-H conversion; active compounds read high; factor 1 = untreated enzyme, 0 = blocked; activation factor at 5 µM; hit rate 1.4% among 96,000; AID 1024, 2008;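 active = activation factor of 2 or more for CYP2C9 at a 5 µM dose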;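 note: 0 = sulfaphenazole-blocked wells and 1 = vehicle-only wells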
CYP2C19 inh = blockers of cytochrome P450 2C19 activity – biochemical, luminescence, ADME assay, primary screen. P33261. CYP2C19 Supersomes, luciferin-H EGE luminescence, 30 min. inhibition, % at 5 µM. hit rate 21% among 96,000. AID 778, 2007;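 active = CYP2C19 inhibition above a set limit at 5 µM in the primary screen, cut at about 50% in these data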;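 note: plate controls were negative control wells for no effect and 2.5 mM tranylcypromine positive control for full effect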
Target sequence (P33261 whole entry, looked up): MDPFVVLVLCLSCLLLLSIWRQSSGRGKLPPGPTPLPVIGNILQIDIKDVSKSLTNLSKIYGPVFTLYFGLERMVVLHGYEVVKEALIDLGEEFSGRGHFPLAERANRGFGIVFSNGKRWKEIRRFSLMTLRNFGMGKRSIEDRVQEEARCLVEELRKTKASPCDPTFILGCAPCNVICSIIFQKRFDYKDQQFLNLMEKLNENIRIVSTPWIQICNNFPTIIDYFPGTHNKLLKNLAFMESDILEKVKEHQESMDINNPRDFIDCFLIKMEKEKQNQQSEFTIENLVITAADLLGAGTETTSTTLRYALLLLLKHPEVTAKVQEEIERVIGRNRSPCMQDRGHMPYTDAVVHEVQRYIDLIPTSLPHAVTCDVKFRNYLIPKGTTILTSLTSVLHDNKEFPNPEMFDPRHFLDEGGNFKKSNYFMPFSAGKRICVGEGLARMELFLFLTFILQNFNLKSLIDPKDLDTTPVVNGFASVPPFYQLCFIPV
CYP2C9 inhib = blockers of cytochrome P450 2C9 activity – biochemical, luminescence, ADME assay, primary screen. CYP2C9 Supersomes, luciferin-H conversion. inhibition, % at 5 µM. hit rate 20% among 96,000. P11712;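 active = blocking of liver enzyme CYP2C9 beyond about 50% at 5 µM, limit read from the data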
F-actin modifier = modifiers of F-actin cytoskeleton organization, primary screen, imaging, HUVEC, phalloidin staining, high-content imaging. HUVEC TNFa F-actin phalloidin imaging. inhibition, % at 2 µM. hit rate 0.18% among 91,000;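 active = inhibition above the batch mean plus 3 SD and confirmed as a hit by visual image inspection, cut at about 30% in these data, passing the limit was not always enough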
CYP2C19 act = human CYP2C19 activators, primary screen, biochemical, luminescence. Cytochrome P450 2C19 (Homo sapiens), P33261. recombinant CYP2C19, luciferin-H EGE luminescence; active compounds read high; 0 = fully inhibited enzyme, 1 = untreated enzyme. activation factor at 5 µM. 96,000 tested, under 10 active;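 active = activation factor of at least 2 at 5 µM in the primary screen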;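 note: 0 = wells with 2.5 mM tranylcypromine and 1 = vehicle-only wells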
The depositor's hits bear a star; nt = no result given. Compounds with a hit are over-represented: about 22% of the library has one in this group of screens.

SMILES | E-sel TNF inh | CYP2C9 activ | CYP2C19 inh | CYP2C9 inhib | F-actin modifier | CYP2C19 act
O=C(Nc1ccc(Cl)c(C(F)(F)F)c1)C(=O)N1CCCCC1 | 4 | nt | nt | nt | nt | nt
COc1ccc(N=C2S/C(=C\c3ccc(N4CCOCC4)o3)C(=O)N2CCc2c[nH]c3ccccc23)cc1 | 6 | 0.4 | 32 | 64* | -7 | 0.7
COC(=O)CSc1nnc([C@H](CC(C)C)NC(=O)OC(C)(C)C)o1 | -5 | 0.9 | 66* | 6 | 34 | 0.3
Cc1ccc(S(=O)(=O)N2CCN(Cc3ccccn3)CC2)cc1 | -39 | nt | nt | nt | nt | nt
Cn1nnc(NC(=O)CSc2ccc(Cl)cc2)n1 | -2 | nt | nt | nt | -32 | nt
CCOC(=O)/N=C(/NC(=O)Nc1ccc(C(=O)OCC)cc1)OC | -23 | 1 | -1 | 3 | 12 | 1
COC(=O)Cn1cnc2c1c(=O)n(C)c(=O)n2C | 100* | nt | nt | nt | 0 | nt
CCOC(=O)CSc1nnc(SCCN2C(=O)c3ccccc3C2=O)s1 | 18 | 0.2 | 42 | 83* | 1 | 0.6
CCCC(C)C(=O)Nc1ccc(Cl)cn1 (stereo not drawn) | -16 | 0.9 | 53* | 14 | 2 | 0.5
COc1ccc(-c2nnn(CC(=O)Nc3sc4c(c3C#N)CCCC4)n2)cc1 | -12 | 0.5 | 18 | 54* | -6 | 0.8
CCOc1cc(NC(=S)Nc2ccccc2)c(OCC)cc1NC(=O)c1ccc(OC)cc1 | -33 | 0.3 | 48 | 69* | -27 | 0.5
CCOc1ccc(C(=S)N2CCOCC2)cc1OCC | 22 | 1.4 | -17 | -44 | -5 | 1.2
COc1ccc(NC(=O)CSc2nc3c(c(-c4cccs4)c2C#N)CN(C)CC3)cc1OC | 43 | 0.4 | 50 | 64* | 7 | 0.5
CCC1Oc2ccc(C)cc2N(CC(=O)NCc2cccc(OC)c2)C1=O (stereo not drawn) | 22 | 0.9 | 94* | 14 | -14 | 0.1
Cc1nn(Cc2ccccc2Cl)c(C)c1NC(=O)C1C2CCC(O2)C1C(=O)O (stereo not drawn) | -7 | 0.7 | 94* | 27 | -19 | 0.1
O=C(Nc1ccc(N2CCCCC2)c(Cl)c1)c1ccc(N2CCOCC2)c([N+](=O)[O-])c1 | nt | 0.6 | 52* | 42 | -7 | 0.5
COc1cccc(/C(O)=C2/C(=O)C(=O)N(c3cc(C)on3)C2c2cccs2)c1 (stereo not drawn) | -15 | 0.9 | -2 | 14 | 12 | 1
Cc1ccc(-n2cc(C(=O)c3ccc(F)cc3)nn2)cc1Cl | 15 | 0.8 | 28 | 17 | -19 | 0.7
CC(=O)Nc1c(O)nc(SCC(=O)Nc2sc3c(c2C#N)CCCCCC3)[nH]c1=O | nt | 0.8 | 1 | 24 | 0 | 1
O=C(OCc1cccs1)c1ccccc1NS(=O)(=O)c1ccc2c(c1)OCCO2 | -5 | 0.8 | 60* | 24 | -22 | 0.4
CCCC(=O)Nc1nnc(CC(=O)N2CCCC2)s1 | -36 | 1.2 | 5 | -21 | 11 | 0.9
CCOC(=O)Cn1nnnc1C(CC)N(Cc1cc2c(C)cc(C)cc2[nH]c1=O)C1CCCC1 (stereo not drawn) | nt | 1 | 1 | 4 | nt | 1
O=C1CN(C(=O)COC(=O)c2cccc(S(=O)(=O)NCc3ccccc3)c2)c2ccccc2N1 | -10 | 0.3 | 44 | 68* | 12 | 0.6
O=C1c2[nH]nc(-c3ccccc3O)c2C(c2cccc(Cl)c2)N1Cc1ccco1 (stereo not drawn) | nt | 0 | 87* | 95* | 48 | 0.1
Cc1noc(C)c1COC(=O)Cc1ccc(Br)cc1 | -48 | nt | nt | nt | nt | nt
